TDP1 cell noCPT – qHTS for Inhibitors of human tyrosyl-DNA phosphodiesterase 1 (TDP1): qHTS in cells in absence of CPT; DT40 Tdp1-/- hTDP1 cells, no CPT, ATP luminescence, 48 h; Potency, µM (titrated, usually from 46.2 µM), for the others: at the highest dose activity change, negative = growth inhibition, actives largely listed as inhibitors; actives 15% (n = 420,000); AID 686978, 2013; further: potency means the concentration at half of the fitted maximal effect; on the % scale 0 is the no-effect control and ±100 the full control effect; nearly all actives have a fitted effect of over 55% in size
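A cellular qHTS used chicken DT40 cells lacking endogenous Tdp1 but carrying stably transfected human TDP1. Compounds were applied without camptothecin, and cell growth kinetics were judged by ATP-dependent luminescence after ≥48 hr.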
TDP1 cell CPT – DT40-hTDP1 cell growth loss with CPT. chicken DT40 Tdp1-/-;hTDP1 cells + 20 nM CPT, ATP luminescence, 48 h. actives 12% (n = 420,000). AID 686979. Potency, µM (top dose mostly 46.2 µM), inactives show at the highest dose activity change, negative = growth inhibition, hits mostly inhibitors; further: potency means the concentration at half of the fitted maximal effect; on the % scale 0 is the no-effect control and ±100 the full control effect; nearly all actives have a fitted effect of over 55% in size
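Cell growth measured by CellTiter-Glo luminescence after a minimum 48 h, 37 C compound exposure with 20 nM CPT in Tdp1-knockout DT40 cells stably expressing hTDP1, seeded 400/well; qHTS titration format.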
TGFb inhibitor – TGF-b pathway inhibition; HepG2 CAGA-GFP TGF-b/SMAD3 reporter, GFP fluorescence, 18 h; TGF-beta stimulated, 500 pg/mL final; Potency, µM (titrated, usually from 46.1 µM), without a hit: top-dose activity, negative = inhibition, most hits filed as inhibitors; actives 1.2% (n = 410,000); AID 588855; further: potency means the concentration at half of the fitted maximal effect; on the % scale 0 is the no-effect control and ±100 the full control effect; nearly all actives have a fitted effect of over 65% in size
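TGF-beta reporter screen: HEPG2 CAGA-GFP, 1% FBS, 500 pg/mL TGF-beta final, 18 h; per-cell GFP summed per well; curves fitted and categorized by class.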
IL-1B inflam inh – inhibitors of inflammasome signaling (IL-1 beta secretion). actives 4.7% (n = 360,000). THP-1 LPS/ATP IL-1B secretion, AlphaLISA, 16 h; active compounds read low. activity change, % at 57.5 µM; in the data active means activity change below about -50%; inconclusive means mostly about -30% to -49%; further: on the % scale 0 is the no-effect control and ±100 the full control effect
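THP-1 cells pretreated 1 hr with compounds (up to 57.5 uM final), then stimulated with LPS (250 ng/mL final) plus ATP (1.25 mM final); secreted IL-1B measured by AlphaLISA after 16 hr, decreased signal indicating inhibition.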
TDP1 block – inhibitors of human tyrosyl-DNA phosphodiesterase TDP1; AID 485290; Potency, µM (doses to about 130 µM), inactives show top-dose activity change, negative = inhibition, usual class: inhibitors; recombinant TDP1, AlphaScreen DNA substrate cleavage; actives 0.28% (n = 350,000); Q9NUW8; further: potency means the concentration at half of the fitted maximal effect; on the % scale 0 is the no-effect control and ±100 the full control effect; nearly all actives have a fitted effect of over 40% in size
Target sequence (Q9NUW8 whole entry, looked up): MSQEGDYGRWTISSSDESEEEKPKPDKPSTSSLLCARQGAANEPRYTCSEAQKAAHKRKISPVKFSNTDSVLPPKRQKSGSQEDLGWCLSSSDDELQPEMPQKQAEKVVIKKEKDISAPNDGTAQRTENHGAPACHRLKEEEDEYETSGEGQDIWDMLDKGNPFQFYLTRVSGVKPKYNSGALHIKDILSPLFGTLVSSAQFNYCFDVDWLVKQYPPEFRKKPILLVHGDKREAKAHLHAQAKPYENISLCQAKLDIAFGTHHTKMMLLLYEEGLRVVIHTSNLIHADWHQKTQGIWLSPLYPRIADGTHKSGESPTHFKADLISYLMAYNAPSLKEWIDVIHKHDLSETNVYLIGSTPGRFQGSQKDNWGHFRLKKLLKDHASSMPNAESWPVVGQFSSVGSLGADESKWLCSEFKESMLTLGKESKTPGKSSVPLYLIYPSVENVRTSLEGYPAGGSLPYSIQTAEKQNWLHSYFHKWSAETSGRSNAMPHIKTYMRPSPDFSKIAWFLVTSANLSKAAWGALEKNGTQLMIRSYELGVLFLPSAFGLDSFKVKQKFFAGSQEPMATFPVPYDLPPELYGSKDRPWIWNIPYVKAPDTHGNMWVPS
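Tdp1 1 nM final; 15 min RT w/ cpd; substrate 15 nM, 5 min; beads 10 ug/ml, 10 min; AlphaScreen read. Neg ctrl: no enzyme.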
HepG2 viability – counter-screen for TGF-b inhibitors: cytotoxicity in HepG2 cells; actives 0.76% (n = 410,000); Potency, µM (series often up to 46.1 µM), for inactives: at the highest dose activity change, negative = cytotoxicity, actives largely listed as cytotoxic; HepG2 CAGA-GFP viability, ATP luminescence, 18 h; further: potency means the concentration at half of the fitted maximal effect
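HepG2 CAGA-GFP cells (1000/well, DMEM with 1% FBS) received compound, then TGF-beta at 500 pg/mL final, and were incubated 18 hours at 37 degrees C. Viability was read by CellTiter-Glo luminescence. Media-only wells were set as complete cell-killing and DMSO as no toxicity.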
Numbers without * were called inactive; i = inactive; ? = inconclusive; . = not tested or not shown; ! = not confirmed by another sample; [ ] = dose if it differs, or a comment. This is a sample that favours compounds with a hit; in the whole collection about 19% have one here. Unless noted, the call rests on the fitted dose curve; in most records, active means well fitted curve in the direction sought with a large enough effect; inconclusive means small, poorly fitted or top-dose-only effect, or another doubt; inactive means no such curve, though single readings can be large; an effect the other way counts as inactive or inconclusive.

SMILES	TDP1 cell noCPT	TDP1 cell CPT	TGFb inhibitor	IL-1B inflam inh	TDP1 block	HepG2 viability
CCOC(=O)c1c(C)nc2c(c1-c1ccccc1)C(=O)c1ccccc1-2	?	?	-18%	-54*	4%	-8%
CNC(=S)N/N=C/c1cn(Cc2ccc(F)cc2)c2ccccc12	10µM*	16µM*	?	-20	11%	-24%
CC1=C2C3OC(=O)C(C)C3CCC2(C)C=C(Br)C1=O (configuration not stated)	21µM*	-11%	-6%	-13	.	-15%
Cc1sc(NC(=O)/C=C/c2ccco2)c(C(=O)O)c1C	-4%	-2%	1%	-3	-2%	-1%
CCc1nc2ccc(C(=O)N3CCN(c4ccccc4F)CC3)cc2nc1CC	5.8µM*!	21µM*	?	-11	3%	13%
COc1cccc(Cc2nc3ccccc3nc2SCC(=O)Nc2cccc(C)c2)c1	?	?	-3%	.	3%	-9%
CN1CCN(C(c2ccccc2Cl)c2sc3nc(-c4ccco4)nn3c2O)CC1 (configuration not stated)	-3%	0%	12%	.	8%	5%
NS(=O)(=O)c1ccc(CCNC(=O)CN2C(=O)COc3ccc(S(=O)(=O)N4CCCC4)cc32)cc1	4%	-7%	-1%	5	0%	4%
CCOc1ccc(NC(=O)CSc2nc3c(oc4ccccc43)c(=O)n2-c2cc(C)cc(C)c2)cc1	2%	-2%	?	.	-2%	0%
C=C(COC)C1=CCC(C(=O)OC)(C(=O)OC)[C@@H](C[N+](=O)[O-])c2ccccc21	.	.	.	.	1%	.
CC1=[N+]([O-])C(C)(C)N(O)C1(C)C	-17%	-9%	-11%	1	-5%	1%
COc1cccc(C(=O)NCC(c2ccc3c(c2)OCO3)N2CCOCC2)c1 (configuration not stated)	-17%	-19%	-11%	.	7%	5%
CCOCC(=O)Nc1cc(S(=O)(=O)N2CCOCC2)ccc1N1CCCCC1	16µM*	15µM*	3%	8	0%	-10%
COc1ccc(/C=N/NC(=O)CNC(=O)COc2ccccc2)cc1	-16%	-6%	-8%	-7	3%	0%
Cc1ccc([C@H]2C[C@H](O)[C@@H](n3cc(COC(=O)c4ccccc4)nn3)CN2Cc2cccs2)cc1	23µM*	21µM*	?	?	.	-104%
O=C(Nc1ccccc1)C1=C[C@H](c2coc3ccccc3c2=O)C[C@H](OCc2ccc(CO)cc2)O1	?	?	0%	?	3%	-9%
COc1cc(C(=O)NCC(c2ccc3c(c2)OCO3)N2CCOCC2)cc(OC)c1OC (configuration not stated)	?	12µM*	-8%	.	5%	-13%
CC(C)CC(=O)NCC(c1ccc2c(c1)OCO2)N1CCN(c2ccccc2)CC1 (configuration not stated)	?	?	-12%	.	1%	-30%
COc1ccc(-c2noc(CSc3nc(N)cc(=O)[nH]3)n2)cc1OC	?	?	0%	.	2%	-10%
C=C1C=C(C(F)F)n2ncc(C(=O)Nc3ccc(N(CC)CC)cc3)c2N1	-25%	10%	21%	.	.	8%
CC1(C)CCC(=O)N2CC[C@H]3C[C@H](OC(=O)Nc4ccccc4)C[C@@H]1[C@H]32	?	16µM*	-3%	-18	.	-13%
CCOc1ccccc1N1CCN(C(=O)c2ccccc2)CC1	-21%	-12%	-8%	5	8%	-5%
Cc1ccc(NC(=O)NC(=O)COc2c(F)c(F)cc(F)c2F)c(C)c1	-17%	-9%	15%	-1	0%	-39%
COc1ccc(S(=O)(=O)N2Cc3ccccc3CC2C(=O)O)cc1 (configuration not stated)	2%	-4%	4%	-3	28µM*	-9%
CCC1CN(CCNC(=O)c2cccnc2OC)Cc2cc(OC)ccc2O1 (configuration not stated)	?	4%[9.04 µM]	.	.	.	.
SMILES	TDP1 cell noCPT	TDP1 cell CPT	TGFb inhibitor	IL-1B inflam inh	TDP1 block	HepG2 viability
C=C1c2ccccc2O[C@H](C(=O)OCC)C1OC (mixture of isomers)	.	.	.	.	5%[234 µM]	.
COc1cc2c(cc1OC)C1=NC(=O)CN1C(SCc1ccccc1C)=N2	10µM*	10µM*	-4%	-4	6%	-1%
CCc1nc2c(OCC(=O)C(C)(C)C)cccn2c1N(C=O)CC(=O)N(C)C	8%	-19%	-7%	6	.	2%
CC12CCC=CC1C(c1ccc(F)c(Br)c1)N(Cc1ccccc1)C2=O (configuration not stated)	.	.	?	.	2%	-23%
COc1cccc2cc(-c3nc(Nc4cccc(C)c4)sc3C)c(=O)oc12	?	?	-19%	.	4%	-40%
COc1ccc2c(Sc3ccccc3)c(C(=O)NCCN(C)C)[nH]c2c1	?	?	-7%	.	6%	-29%
CC(=O)c1cc2cccc(OC3(C)CCN(Cc4ccc5ccccc5c4)C3)c2o1 (configuration not stated)	?	18µM*	?	-3	.	-34%
CN(C)c1ccc(/C=N/NC(=O)c2ccccc2)cc1	?	?	-7%	-5	0%	-29%
CN(Cc1ccccc1)C(=O)c1ccc(NC(=O)Cc2ccc(NC(=O)C3CCN(C(=O)CCc4ccccc4)CC3)cc2)cc1	10µM*	26µM*	-30%	23	.	-10%
CCOC(=O)c1c(C)oc2ncnc(N3CCN(c4ccccc4F)CC3)c12	13µM*	18µM*	0%	.	-3%	-27%
CC(C)CC(=O)NC(=S)NNC(=O)c1ccc([N+](=O)[O-])cc1	15µM*	18µM*	0%	33	-1%	1%
COc1ccc(OCCNc2cc(N3CCOCC3)ccc2[N+](=O)[O-])cc1	?	?	-1%	-17	8%	-18%
O=C(Nc1ccccc1C(=O)Nc1ccc(Br)cn1)c1cccc([N+](=O)[O-])c1	?	?	9%	-6	.	7%
COc1ccc(NC(=O)c2cc(-c3cc(F)ccc3OC)n[nH]2)c(OC)c1	?	26µM*	54%	.	.	-16%
O=C(CSCc1nc2ccccc2[nH]1)N1CCN(c2cccc(Cl)c2)CC1	?	23µM*	?	?	8%	-27%
CCCOc1ccccc1C1NC(=O)NC(C)=C1C(=O)OCc1ccccc1 (configuration not stated)	?	23µM*	0%	-71*	-2%	-2%
CCOc1cc2[nH]c(=S)n(Cc3ccc(C)o3)c(=O)c2cc1OCC	-30%	29µM*	7%	6	9%	-8%
